Rows were chosen to be rich in hits. Some 2.1% of all compounds tested hit in one or more screens of this group.
HMGR II inh: blocks class II HMG-CoA reductase of Enterococcus faecalis; purified E. faecalis HMGR, NADPH absorbance 340 nm kinetic; inhibition, % at 10 µM; actives 0.41% (n = 190,000); AID 1066;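 active means inhibition above a set limit, the median over all tested compounds plus 3 SD, cut at about 9.5% in these data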;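 further: enzyme runs in reverse so mevalonate oxidation gives rising NADPH absorbance; 0% = complete reaction with DMSO and 100% = background rate lacking mevalonate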
ROMK mod: modulators of human ROMK potassium channel. P48048. B-score at 10 µM. actives 2% (n = 130,000). Tet-inducible ROMK, thallium flux fluorescence; actives lie on both sides;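 active means signal ratio slope over the read window, or its plate-corrected B-score, at least 3 SD from the plate mean, either direction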;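 further: B-score of the F/F0 ratio slope over 7 to 12 s after thallium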
Target sequence (P48048 whole entry, looked up): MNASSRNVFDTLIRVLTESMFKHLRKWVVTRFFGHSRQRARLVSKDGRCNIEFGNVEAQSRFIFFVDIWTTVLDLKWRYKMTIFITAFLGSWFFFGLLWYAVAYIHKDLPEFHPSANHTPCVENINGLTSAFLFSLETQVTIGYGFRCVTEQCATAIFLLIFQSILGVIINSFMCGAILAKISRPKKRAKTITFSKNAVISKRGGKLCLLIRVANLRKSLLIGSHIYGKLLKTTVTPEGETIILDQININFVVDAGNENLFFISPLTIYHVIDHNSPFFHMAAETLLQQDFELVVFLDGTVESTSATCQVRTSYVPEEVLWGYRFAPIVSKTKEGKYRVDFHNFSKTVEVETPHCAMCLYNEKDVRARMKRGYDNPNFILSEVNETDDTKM
Calpain2 inh: blocks pig calpain II enzyme activity; actives 0.37% (n = 220,000); purified calpain II, fluorogenic peptide substrate, 30 min; inhibition, % at 16 µM;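 active means inhibition above about 50%, limit read from the data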
HSV replic up: HSV replication enhancement; maximum fold increase; AID 1956; actives 0.005% (n = 220,000); HSV replication augmentation in cells, fold increase; in the data active means maximum fold increase above about 1.5; tested in PC3 cells
Arbovirus anti: arbovirus infection inhibition; arbovirus infection cell-based antiviral screen; actives 0.37% (n = 200,000); inhibition, % at 10 µM; in the data active means inhibition above about 30%
An asterisk follows results filed as active; i = inactive; . = no result shown.

SMILES	HMGR II inh	ROMK mod	Calpain2 inh	HSV replic up	Arbovirus anti
CCCc1cc(C(=O)Nc2cc(Br)ccc2O)no1	-6	.	-6	i	35*
Fc1ccc(-n2nnnc2-c2cnc(-c3cccs3)nc2C(F)(F)F)cc1	-2	0.12	3	i	24
Cc1ccc(CNC(=O)c2oc3ccc(S(=O)(=O)N4CCOCC4)cc3c2C)cc1	-9	-0.86	57*	i	-6
Cc1cccc(N2CCN(C(=O)c3ccc4ncsc4c3)CC2)c1C	-1	3.3*	14	.	-12
NC(=O)NC1NC(=O)NC1=O (configuration not stated)	.	.	-15	i	.
CCOC(=O)N1CCN(C(=O)CSc2ccc(-c3cccc(OC)c3)nn2)CC1	-3	.	-26	.	2
NS(=O)(=O)c1ccc(CNC(=O)Cc2c(F)cccc2Cl)cc1	-3	0.35	-25	i	0
CSc1nc(-c2ccc(Cl)cc2Cl)[nH]c(=O)c1C#N	-5	-1.7	23	i	42*
N#Cc1c2c(c(-c3ccccc3Cl)[nH]c1=S)CCCC2	24*	0.36	10	i	15
O=C1c2ccccc2N2C(=O)c3ccccc3[C@H]2N1c1ccccc1	0	0.31	9	i	30*
COc1ccc(NC(=O)C(=O)NNC(=O)C(C)Oc2ccc(Cl)cc2Cl)cc1 (configuration not stated)	3	4.8*	-112	i	7
COc1ccc(/C=C/C(=O)NCCSCc2ccco2)cc1OC	.	.	-2	i	.
CCOC(=O)c1c(NC(=O)CSc2nnc(C)o2)sc(C)c1C	.	.	4	i	.
O=C(CSc1nc2sc3c(c2c(=O)n1-c1ccccc1)CCCC3)NCc1ccco1	-11	.	-15	.	-4
COc1cccc(CN2CCN(Cc3ccc(O)cc3)CC2CCO)c1 (configuration not stated)	-1	0.39	2	i	-10
COc1ccc(-n2c(CNc3ccc(C)cc3)nnc2SCC(=O)Nc2nc(-c3ccccc3)cs2)cc1	-5	-0.03	68*	i	-38
COc1ccc(/C=N/n2cnnc2)cc1Cn1nc(C)c([N+](=O)[O-])c1C	11*	-0.63	-12	i	2
COc1ccc(NC(=O)[C@@H](NC(=O)c2ccccc2F)C(C)C)cc1S(=O)(=O)N1CCOCC1	1	0.15	-18	i	16
CCC(Sc1ccc2nnc(-c3cccnc3)n2n1)C(=O)OC (configuration not stated)	9.6*	0.64	-147	i	12
Cc1nc2scc(-c3cccs3)c2c(=O)o1	-3	.	-32	i	0
O=C(/C=C/c1ccc(O)cc1)c1ccccc1	.	.	-30	i	.
CCCOC(=O)c1cccc(Nc2nc(-c3cccnc3)nc3ccccc23)c1	2	-0.41	-22	i	-17
COc1ccccc1N(Cc1cc(=O)[nH]c2ccccc12)C(=O)c1ccc([N+](=O)[O-])cc1	.	.	-3	i	.
CC(/C=N\Nc1nnc2c(n1)[nH]c1c(C)cccc12)=C\c1ccco1	13*	.	35	i	-24
COc1ccc(Cc2nnc(SCC(=O)N3CCCCC3)o2)cc1	-9	.	-25	i	-13
SMILES	HMGR II inh	ROMK mod	Calpain2 inh	HSV replic up	Arbovirus anti
COc1ccc(N2CCCCn3c2nc2c3c(=O)n(C)c(=O)n2C)cc1	1	.	6	i	-1
CCNc1nc(SCCOc2ccc(Cl)cc2Cl)nc(N(C)C)n1	-5	-0.039	22	i	30*
CCSc1nnc(NC(=O)C(C)(C(F)(F)F)C(F)(F)F)s1	-1	-3	-10	i	11
O=c1/c(=C/c2ccc(O)c([N+](=O)[O-])c2)sc2nc3ccccc3n12	3	1	3	i	30*
CCOC(=O)Cn1c(C)cc(=O)c2cccc(C)c21	12*	-1.1	3	i	-3
Cc1cc(C(=O)NNc2ccc(F)cc2)no1	.	.	-13	i	.
Cc1ccccc1C(=O)NNC(=S)NC(=O)c1ccc(Cl)cc1Cl	-2	4.9*	-34	i	-19
CCOC(=O)c1c(/N=C/c2ccc(OC)cc2O)sc2c1CCN(C)C2	.	.	2	i	.
Cc1ccc(NS(=O)(=O)c2ccc3c(c2)NC(=O)CC(=O)N3)cc1C	9.9*	1.1	-21	i	22
Fc1ccc(Br)cc1C1C=C(c2ccc(Br)cc2)Nc2ncnn21 (configuration not stated)	1	0.4	0	.	71*
O=C(O)c1sccc1Oc1ccc(F)cc1[N+](=O)[O-]	-2	.	-9	.	-1
CNS(=O)(=O)c1ccc2nc(NC(=O)c3ccc(N4C(=O)CCC4=O)cc3)sc2c1	10*	0.13	-44	i	18
Cc1cccc(CN2CCN(C(=O)c3ccccc3F)CC2)c1	-2	6.2*	-12	i	-5
CN(Cc1ccc(F)cc1)C(=O)c1ccc2c(c1)NC(=O)CS2	12*	-1.2	-9	i	-1
Cc1cccc(C)c1-n1cccc1/C=C1/C(=N)N2C(=NC1=O)SN=C2S(C)(=O)=O	1	-2.3	14	i	59*
Cc1ccccc1NC(=O)c1ccc(NS(=O)(=O)c2cc(C(C)(C)C)cc(C)c2C)cc1	-2	.	-24	i	11
Cc1ccc(N(C(=O)c2cc3ccccc3oc2=O)C2C=CS(=O)(=O)C2)cc1 (configuration not stated)	-6	.	1	i	8
COc1cc(NS(=O)(=O)c2ccc(NC(=S)NC(=O)CC(C)C)cc2)nc(OC)n1	13*	0.81	-26	i	5
Nc1nc2ccccc2n1CCOc1ccccc1Cl	-3	-3.9*	-8	i	9
CC(C)C(=O)Nc1ccc2nn(-c3ccccc3)nc2c1	-1	-0.0076	-355	i	-3
CSc1ccc(-c2nc(CSCC(=O)N3CCOCC3)c(C)o2)cc1	-2	.	-17	i	1
Cc1ccc(NC(=O)CSc2nnc(-c3ccccn3)n2N)c(Br)c1	.	.	-17	i	.
O=C(CCc1nnc(CCCc2ccccc2)o1)NCCc1ccco1	-4	0.94	-23	i	-4
COc1ccc(NC(=S)N(CCN(C)C)C(C)c2ccco2)cc1Cl (configuration not stated)	0	-0.88	0	i	12
CCCC(=O)Oc1ccccc1C1SCc2cc(C)c(C)cc2CS1	-1	0.32	4	.	32*
O=C1CCC(=O)N1c1nc2n(n1)C(c1ccccc1)C=C(c1ccc(Br)cc1)N2 (configuration not stated)	-1	-4*	-336	i	5
Cc1ccc(-c2csc3ncnc(NS(=O)(=O)c4ccc(Cl)cc4)c23)cc1	0	.	32	i	46*
O=C(NC(=S)Nc1ccc(O)cc1)c1ccccc1Cl	-3	-1.3e-05	29	i	-21
COc1ccccc1NC(=O)/C(C#N)=C/c1c(C)nn(-c2ccc(F)cc2)c1Cl	-9	.	-42	i	-14

Compound activity deposited in PubChem BioAssay by several laboratories.
